The results in this text go back to PubChem BioAssay (Tox21).

Unmarked numbers belong to inactive results. Results filed as inconclusive are left out. Calls of active or inactive are those of the source. Unless noted, calls come from the whole dose curve.

Test [1] in a line: Nuclear factor erythroid 2-related factor 2/antioxidant responsive element (Nrf2/ARE) small molecule agonists: qHTS cell viability counter screen in human keratinocytes (AID 1919968; active = well fitted curve in the direction sought with a large enough effect in the repeat runs; an effect the other way counts as inactive or inconclusive; note: nearly all actives have a fitted effect of over 55% in size; note: potency is the fitted concentration of half-maximal effect). In a few lines:
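CellTiter-Fluor fluorescence, read 1 h after reagent, gave viability in the same wells as the ARE-luciferase assay. KeratinoSens cells (1,500/well) had 23 h compound exposure at 37 C/5% CO2 following 5 h plating.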

A short description of test [2]: Nuclear factor erythroid 2-related factor 2/antioxidant responsive element (Nrf2/ARE) small molecule agonists: luciferase reporter gene qHTS assay in human keratinocytes (AID 1919969). Note: nearly all actives have a fitted effect of over 35% in size. Note: potency is the fitted concentration of half-maximal effect.
Test [3] has as its target KiSS-1 receptor (Homo sapiens) (UniProt Q969F8). As to the kind of experiment: Human kisspeptin (KISS1R) small molecule agonists, calcium flux assay in KISS1R-HEK293 cells (AID 1920064; active = well fitted curve in the direction sought with a large enough effect in the repeat runs; an effect the other way counts as inactive or inconclusive). In a few lines: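 Agonist mode: intracellular calcium rise tracked at 1 s intervals over 3 min (480/540 nm) immediately after compound addition to dye-loaded KISS1R-HEK293 stable cells. Each compound tested at 15 concentrations in triplicate.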

Test [4] in a line: G protein-coupled receptor (GPCR) small molecule agonists, calcium flux assay: HEK293 wild type cell line counter screen (AID 1920065). Put shortly:
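Calcium flux counter screen: compound added in agonist mode at 15 concentrations in triplicate to dye-loaded parental HEK293 cells. Fluorescence (480/540) read kinetically for 3 min; ATP served as positive control.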

A short description of test [5]: p53 small molecule agonists, cell-based qHTS assay with human liver microsomes: qHTS cell viability counter screen (AID 1963579). Note: nearly all actives have a fitted effect of over 45% in size. In a few lines: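 Cells carrying the p53 response-element beta-lactamase reporter are treated for 16 h at 37 C with test compounds in the presence of human liver microsomes and NADPH (both 0.5 mg/mL final); ATP-based CellTiter-Glo luminescence then reports viability.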

Test [6] is described as follows: p53 small molecule agonists, cell-based qHTS assay with rat liver microsomes: qHTS cell viability counter screen (AID 1963580). Note: nearly all actives have a fitted effect of over 45% in size. In a few lines:
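Rat liver microsome (0.5 mg/mL final) and NADPH (0.5 mg/mL final) co-incubation with compounds for 16 h at 37 C on HCT-116 p53RE-bla cells; cytotoxicity taken from intracellular ATP luminescence.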

Test [7] can be described thus: p53 small molecule agonists, cell-based qHTS assay: qHTS cell viability counter screen (AID 1963581). Note: nearly all actives have a fitted effect of over 45% in size. Note: potency is the fitted concentration of half-maximal effect. Put shortly: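 Counter screen read by CellTiter-Glo luminescence (ATP content, 30 min at room temperature), run in the same wells as the beta-lactamase reporter read. HCT-116 p53RE-bla cells saw compounds for 16 h at 37 C.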
Test [8] deals with 5-hydroxytryptamine receptor 2A (Homo sapiens) (UniProt P28223). Description: 5-hydroxytryptamine receptor 2A (HTR2A) small molecule antagonists, cell-based qHTS assay (AID 1963586). Note: nearly all actives have a fitted effect of over 45% in size. In a few lines:
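CHO cells stably expressing human HTR2A were plated for 18 h at 37 C, then loaded with calcium dye for 1 h. Compounds were preincubated 5 min at room temperature before DOI (4 nM solution) was added. Kinetic fluorescence was read for 3 min.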

Test [9] has the same target. As to the kind of experiment: 5-hydroxytryptamine receptor 2A (HTR2A) small molecule agonists, cell-based qHTS assay (AID 1963587). Note: nearly all actives have a fitted effect of over 30% in size. Note: potency is the fitted concentration of half-maximal effect. In a few lines: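 Kinetic calcium-flux fluorescence (2 min, 1 sec intervals) after compound addition in agonist mode. HTR2A-CHO cells were cultured 18 h, then dye-loaded 1 h at 37 C.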
Test [10] addresses Muscarinic acetylcholine receptor M1 (Homo sapiens) (UniProt P11229). Description: Cholinergic receptor muscarinic 1 (CHRM1) small molecule antagonists, cell-based qHTS assay (AID 1963588). Note: nearly all actives have a fitted effect of over 40% in size. In a few lines: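 Compounds were tested at 15 concentrations in three independent runs. Dye-loaded CHRM1-CHO cells were exposed 5 min at room temperature before stimulation by acetylcholine added at 50nM. Intracellular calcium was read kinetically on FDSS for 3 min.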

Test [11] has the same target. Description: Cholinergic receptor muscarinic 1 (CHRM1) small molecule agonists, cell-based qHTS assay (AID 1963589). Note: nearly all actives have a fitted effect of over 35% in size. In a few lines: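 Agonist-mode calcium-flux screen: compounds at 15 concentrations, three independent runs, were pin-transferred onto dye-loaded human CHRM1-CHO cells. Fluorescence was then recorded kinetically every second over minutes.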
Test [12] deals with D(2) dopamine receptor (Homo sapiens) (UniProt P14416). As to the kind of experiment: Dopamine D2 receptor (DRD2) small molecule antagonists, cell-based qHTS assay (AID 1963595; active = well fitted inhibition curve with a large enough effect in the signal ratio in the repeat runs, with a control signal flat; the % refers to the signal ratio; note: potency is the fitted concentration of half-maximal effect). In a few lines: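 HEK293 cells stably expressing DRD2, preincubated with 0.1 mM Ro20-1724 and compounds 10 min, were stimulated with 200 nM NKH477 plus 12 nM quinpirole for 30 min at room temperature; cAMP measured by HTRF (665/620 nm).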
Chain of D(2) dopamine receptor (Homo sapiens) (P14416 whole entry, looked up): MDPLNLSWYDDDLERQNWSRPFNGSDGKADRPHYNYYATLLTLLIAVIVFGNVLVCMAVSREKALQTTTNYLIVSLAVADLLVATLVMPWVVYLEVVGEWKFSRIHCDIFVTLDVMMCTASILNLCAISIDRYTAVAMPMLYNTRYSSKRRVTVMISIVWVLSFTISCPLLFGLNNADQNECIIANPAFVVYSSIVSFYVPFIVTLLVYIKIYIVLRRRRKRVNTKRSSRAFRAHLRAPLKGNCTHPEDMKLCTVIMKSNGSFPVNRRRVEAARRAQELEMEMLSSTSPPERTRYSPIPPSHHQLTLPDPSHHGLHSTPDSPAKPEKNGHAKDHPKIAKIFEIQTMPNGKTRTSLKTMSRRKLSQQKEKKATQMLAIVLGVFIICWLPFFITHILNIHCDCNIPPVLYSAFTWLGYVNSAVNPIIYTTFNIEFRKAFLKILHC

Test [13] can be described thus: cAMP Responsive Elements (CRE) small molecule agonists, cell-based qHTS assay (AID 1963590). Put shortly:
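Agonist mode: compound added to CRE-bla HEK 293T cells (2,000/well, 18 h after plating) for 3 h at 37 C/5% CO2. Reporter activity detected via FRET beta-lactamase substrate, 2 h room-temperature loading.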

The nature of test [14]: cAMP Responsive Elements (CRE) small molecule antagonists, cell-based qHTS assay (AID 1963591; active = well fitted inhibition curve with a large enough effect in the signal ratio in the repeat runs, not every such curve was filed as active; the % refers to the signal ratio). In a few lines: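 Antagonist mode: compounds are added alongside the adenylyl cyclase activator NKH477 (0.25 uM final) to CRE-bla HEK293T cells for 3 h. LiveBLAzer FRET substrate, 2 h at room temperature, reports bla expression.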
In test [15] the target is Beta-2 adrenergic receptor (Homo sapiens) (UniProt P07550). As to the kind of experiment: Adrenergic beta2 receptor (ADRB2) small molecule antagonists, cell-based qHTS assay (AID 1963592). Note: series mostly up to about 92 µM; nearly all actives have a fitted effect of over 50% in size. Put shortly:
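Assay format: CHO-ADRB2 cells, 18-20hr seeding at 37C/5% CO2, then compound plus 1nM isoproterenol agonist mix for 0.5hr RT. Homogeneous time-resolved fluorescence cAMP detection after 1hr, expressed as 665/615 nm ratio.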

Test [16] has the same target. As to the kind of experiment: Adrenergic beta2 receptor (ADRB2) small molecule agonists, cell-based qHTS assay (AID 1963593).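 Note: CHO cells stably overexpressing human ADRB2.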 Put shortly: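 CHO cells stably over-expressing ADRB2 were plated overnight at 37C, then dosed with compounds plus a stimulation mix containing 100uM IBMX and 25uM Ro-20-1724 for 0.5hr at room temperature. cAMP was measured by HTRF competition, 1hr.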

In test [17] the target is D(2) dopamine receptor (Homo sapiens) (UniProt P14416). Description: Dopamine D2 receptor (DRD2) small molecule agonists, cell-based qHTS assay (AID 1963594). Note: nearly all actives have a fitted effect of over 35% in size. In a few lines: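 cAMP accumulation in DRD2-HEK293 cells measured by HTRF after 1 h detection; compounds added 10 min before NKH477 (200nM […]) forskolin-analogue stimulation, 30 min at room temperature, with Ro20-1724 present at 0.1 mM final.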

Test [18] in a line: p53 small molecule agonists, cell-based qHTS assay with human liver microsomes (AID 1963577). In a few lines: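 Compounds act here after metabolic activation: human liver microsomes and NADPH, both at 0.5 mg/mL final, were co-added to p53RE-bla cells. Incubation ran 16 h at 37 C, followed by LiveBLAzer detection.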
Test [19] in a line: p53 small molecule agonists, cell-based qHTS assay with rat liver microsomes (AID 1963578). Put shortly:
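Read-out is beta-lactamase reporter fluorescence (LiveBLAzer, 2 h, room temperature, dark) in p53RE-bla cells treated 16 h at 37 C with compound, rat liver microsomes and NADPH, both 0.5 mg/mL final.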

Test [20] can be described thus: p53 small molecule agonists, cell-based qHTS assay (AID 1963582; active = well fitted activation curve with a large enough effect in the signal ratio in the repeat runs, not every such curve was filed as active; the % refers to the signal ratio). Put shortly: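 Read-out is beta-lactamase FRET fluorescence after 2 h at room temperature with LiveBLAzer B/G substrate. p53 response element-bla cells were treated 16 h at 37 C with compounds in DMSO, added 5 h after seeding.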
% is set by controls: 0 for no effect and ±100 for the full control effect.

Chain of Muscarinic acetylcholine receptor M1 (Homo sapiens) (P11229 whole entry, looked up): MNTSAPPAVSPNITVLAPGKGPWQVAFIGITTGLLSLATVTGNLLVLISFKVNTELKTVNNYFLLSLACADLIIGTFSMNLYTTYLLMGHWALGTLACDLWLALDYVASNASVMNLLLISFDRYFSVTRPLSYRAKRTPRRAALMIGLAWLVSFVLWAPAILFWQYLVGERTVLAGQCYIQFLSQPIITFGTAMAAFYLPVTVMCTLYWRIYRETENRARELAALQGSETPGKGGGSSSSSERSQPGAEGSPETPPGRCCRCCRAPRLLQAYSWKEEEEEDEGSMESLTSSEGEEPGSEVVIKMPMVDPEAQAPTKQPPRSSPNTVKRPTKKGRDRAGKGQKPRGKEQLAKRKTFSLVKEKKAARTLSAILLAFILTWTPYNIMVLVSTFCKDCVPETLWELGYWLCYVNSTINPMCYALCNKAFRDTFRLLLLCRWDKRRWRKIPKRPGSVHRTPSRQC
Chain of Beta-2 adrenergic receptor (Homo sapiens) (P07550 whole entry, looked up): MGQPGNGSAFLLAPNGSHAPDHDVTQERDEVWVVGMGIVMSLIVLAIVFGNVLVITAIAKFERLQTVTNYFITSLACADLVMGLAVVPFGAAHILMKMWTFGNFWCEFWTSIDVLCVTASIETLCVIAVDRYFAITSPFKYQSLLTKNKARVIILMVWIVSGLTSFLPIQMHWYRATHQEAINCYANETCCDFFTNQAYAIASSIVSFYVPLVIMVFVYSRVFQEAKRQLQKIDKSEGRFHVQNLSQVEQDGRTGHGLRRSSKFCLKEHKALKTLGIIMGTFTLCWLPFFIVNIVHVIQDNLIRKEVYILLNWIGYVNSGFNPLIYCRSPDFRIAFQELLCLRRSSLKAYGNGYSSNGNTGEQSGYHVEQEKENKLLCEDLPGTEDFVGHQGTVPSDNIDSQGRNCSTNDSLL
Chain of KiSS-1 receptor (Homo sapiens) (Q969F8 whole entry, looked up): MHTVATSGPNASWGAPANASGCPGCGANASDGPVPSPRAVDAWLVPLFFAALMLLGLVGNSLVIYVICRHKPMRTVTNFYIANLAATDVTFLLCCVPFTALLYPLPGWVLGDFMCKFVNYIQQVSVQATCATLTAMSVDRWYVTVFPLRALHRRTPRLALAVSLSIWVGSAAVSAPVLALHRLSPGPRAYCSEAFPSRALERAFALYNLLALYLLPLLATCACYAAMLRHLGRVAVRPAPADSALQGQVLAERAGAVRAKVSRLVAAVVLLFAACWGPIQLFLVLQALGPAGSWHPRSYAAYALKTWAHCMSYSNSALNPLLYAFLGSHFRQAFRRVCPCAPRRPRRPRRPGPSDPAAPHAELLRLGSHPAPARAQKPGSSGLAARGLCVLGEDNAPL
Chain of 5-hydroxytryptamine receptor 2A (Homo sapiens) (P28223 whole entry, looked up): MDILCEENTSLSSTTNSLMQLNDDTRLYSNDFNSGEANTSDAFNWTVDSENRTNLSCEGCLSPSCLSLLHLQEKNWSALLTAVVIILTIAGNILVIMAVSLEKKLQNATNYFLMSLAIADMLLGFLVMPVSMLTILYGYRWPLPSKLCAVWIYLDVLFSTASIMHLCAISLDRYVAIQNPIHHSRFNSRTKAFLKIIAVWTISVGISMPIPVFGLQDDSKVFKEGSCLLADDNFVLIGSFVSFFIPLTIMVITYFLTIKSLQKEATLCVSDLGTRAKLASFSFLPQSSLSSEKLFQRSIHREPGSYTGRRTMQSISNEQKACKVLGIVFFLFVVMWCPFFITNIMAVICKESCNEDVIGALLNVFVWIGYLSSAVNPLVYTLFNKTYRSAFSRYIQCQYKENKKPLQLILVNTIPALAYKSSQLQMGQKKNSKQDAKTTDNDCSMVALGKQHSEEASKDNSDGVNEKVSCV

For the compound `O=c1oc2cc(O)ccc2c2oc3cc(O)ccc3c12`, the Potency entry in test [1], in [3], in test [4], in test [5], in [6] and in [7] was “inactive” each time. Besides, the Potency entry in test [8], in test [9], in test [10], in test [11] and in [12] was “inactive” in each case. Further, the Potency in test [2] was 29.4 µM (active).

With `CC(O)CC(C)O` (stereo not given), the Potency result in test [1], in test [2], in test [3], in test [4], in [5] and in test [6] was “inactive” in each case. The Potency result in [8], in test [9], in test [10], in [11], in [13] and in [14] was “inactive” in each case. Besides, the Potency entry in [15], in test [16] and in test [17] was “inactive” throughout.

As to `CCCC(=O)OCCC(C)CCC=C(C)C` (stereo not given), the Potency entry in [1], in test [2], in [3], in [4], in test [5] and in test [6] was “inactive” in each case. The Potency result in [7], in test [8], in [9], in test [10], in test [11] and in test [13] was “inactive” in each case. For the same compound, the Potency result in test [14], in test [16], in test [17] and in [12] was “inactive” throughout.

Consider `[Cl][Bi]([Cl])([c]1ccccc1)([c]1ccccc1)[c]1ccccc1`, for which the Potency in test [1] was 6.08 µM (active); in test [2] it was 1.53 µM (active); in [7], 9.07 µM (active); in test [12] it was 13.6 µM (active). For the same compound, the Potency result in [4], in [18], in [19], in test [8], in test [10] and in test [15] was “inactive” in each case. Moreover, the Potency entry in [17] is “inactive”.

For `NNC(=O)CCCCC(=O)NN`, the Potency entry in [1], in test [2], in [3], in test [4], in test [5] and in test [6] was “inactive” in each case. The Potency result in [7], in test [9], in test [10], in [11], in [13] and in test [14] was “inactive” in each case. The Potency entry in [15], in [16], in test [17] and in test [12] was “inactive” throughout.

`Cc1cc(=O)c2c(O)c3c(O)cc(=O)c4c3c3c(cc(O)c1c23)C(C)(C)C=4O`: the Potency was 4.11 µM (active) in [1] and 0.657 µM (active) in [9]. For the same compound, the activity, positive = activation in [2] is 7.38% [at 19 µM]. Besides, the activation in test [3] was 3.73% [at 15.8 µM]; in test [4], 4.32% [at 11.8 µM]; in test [11], 13.3% [at 15.8 µM]; in test [16], 3.3% [at 19 µM]; in test [17] it was -19.9% [at 19 µM]. Besides, the figures for the activity change, negative = cytotoxicity in test [5] and in test [6] were -4.38% [at 13.5 µM] and -8.38% [at 13.5 µM], respectively. The activity, negative = inhibition is 1.4% [at 12.7 µM] in test [8] and 5.23% [at 12.6 µM] in test [10]. Besides, the activity change, negative = inhibition is 0.889% [at 19 µM] in [15] and 5.59% [at 18.9 µM] in test [12].

Take `CC(=O)N[C@@H](CCC(=O)O)C(=O)O`: the Potency entry in [1], in test [2], in [3], in test [4], in [5] and in [6] was “inactive” each time. The Potency result in test [7], in test [8], in [9], in test [10], in test [11] and in test [13] was “inactive” each time. Moreover, the Potency entry in [14], in [15], in test [17] and in test [12] was “inactive” each time.

On to `O=C(Cl)c1ccc(Cl)cc1Cl`, for which the Potency result in [1], in [2], in [4], in [18], in test [19] and in test [5] was “inactive” each time. In addition, the Potency result in test [7], in test [20], in test [10], in [11], in test [13] and in test [14] was “inactive” throughout. Also, the Potency entry in test [15], in test [16] and in test [17] was “inactive” throughout.
